Rows were chosen to be rich in hits. Some 4.6% of all compounds tested hit in one or more screens of this group.
D1 antag = Antagonist of Human D 1 Dopamine Receptor: qHTS. D(1A) dopamine receptor (Homo sapiens), P21728. HEK293 TREx D1 cells, calcium flux, dopamine EC80; hits give low values. activity change, negative = inhibition, % at 10 µM. hit rate 3.2% among 360,000; in the data active = activity change below about -30%; note: % is set by controls: 0 for no effect and ±100 for the full control effect
Target sequence (P21728 whole entry, looked up): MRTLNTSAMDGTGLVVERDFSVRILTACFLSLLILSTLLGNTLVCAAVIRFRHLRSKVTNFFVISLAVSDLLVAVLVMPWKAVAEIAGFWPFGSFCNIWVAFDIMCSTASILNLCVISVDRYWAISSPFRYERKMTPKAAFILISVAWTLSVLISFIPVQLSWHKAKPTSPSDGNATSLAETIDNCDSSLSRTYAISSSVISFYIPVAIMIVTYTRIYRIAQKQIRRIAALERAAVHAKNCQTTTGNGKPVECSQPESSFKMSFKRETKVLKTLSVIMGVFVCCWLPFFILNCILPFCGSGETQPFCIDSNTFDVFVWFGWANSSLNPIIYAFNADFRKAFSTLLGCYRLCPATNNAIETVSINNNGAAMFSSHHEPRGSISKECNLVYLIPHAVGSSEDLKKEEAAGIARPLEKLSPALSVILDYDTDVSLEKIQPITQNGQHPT
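Antagonism measured as reduced calcium response to an EC80 dopamine addition following 180 s compound pre-read; cells were inducible HEK293 Trex D1 plated overnight at 30 C, read kinetically at 1 cycle/sec.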
D1 ag = Allosteric Agonists of the Human D1 Dopamine Receptor: qHTS. D(1A) dopamine receptor (Homo sapiens), P21728. HEK293 T-REx D1 cells, calcium flux, agonist mode. activation, % at 2 µM. hit rate 1% among 360,000; note: 0% is about no effect
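Agonism was scored from calcium flux recorded over 180 s (1 read/s) after pintool compound addition, following a 10-cycle baseline. Cells were inducible force-coupled HEK293 TREx D1, plated overnight at 30 C and loaded with no-wash calcium dye.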
D1 PAM = Potentiators of Human D1 Dopamine Receptor: qHTS; D(1A) dopamine receptor (Homo sapiens), P21728; HEK293 TREx D1 cells, calcium flux, dopamine EC20 potentiation; potentiation, % at 10 µM; hit rate 0.036% among 360,000; AID 504651, 2011; in the data active = potentiation above about 30%; note: 0% is about no effect
TRHR PAM = qHTS for Small Molecule Agonists and Allosteric Enhancers of Human TRH Receptor: Primary Screen for Enhancers. hit rate 0.66% among 360,000. Thyrotropin-releasing hormone receptor (Homo sapiens), P34981. TRHR cells, fluo-8 calcium fluorescence, EC20 TRH enhancement. enhancement, % at 2 µM. AID 493056, 2011; in the data active = enhancement above about 30%; note: 0% is about no effect
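TRHR-expressing cells loaded with fluo-8 calcium dye were read kinetically (ex 480/em 530) during compound addition, then stimulated with an EC20 of TRH (10 nM final). Enhancement of the Gq-mediated intracellular calcium response was scored.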
TRHR agonist = qHTS for Small Molecule Agonists and Allosteric Enhancers of Human TRH Receptor: Primary Screen for Agonists; hit rate 0.18% among 360,000; Thyrotropin-releasing hormone receptor (Homo sapiens), P34981; activation, % at 2 µM; TRHR cells, calcium flux fluo-8, FDSS agonist mode; AID 493084, 2011; note: 0% is about no effect
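TRHR-expressing cells, plated overnight in medium with 10% serum, were loaded with fluo-8 calcium dye at room temperature. After a 10 s baseline, library compound was pin-added and calcium release was recorded kinetically (ex 480/em 530) as agonist response.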
Starred values were filed as active, the others as inactive; ! = not active in a repeat. Cut-off read from the data, not from the text of the source, unless noted: active = activation above about 30%; inactive = the rest.

SMILES	D1 antag	D1 ag	D1 PAM	TRHR PAM	TRHR agonist
CC(=O)c1cccc(OCC(O)CNCC2COc3ccccc3O2)c1 (stereo not given)	-48*	45*	-13	12	-2
O=C(CSc1nc2ccccc2n1CC(=O)N1CCOCC1)N1CCCC1	-32*	-1	0	2	-1
CC1(C)CC(NC(=O)c2cc([N+](=O)[O-])cc([N+](=O)[O-])c2)CC(C)(C)N1	21	5	-3	-6	1
CCc1ccc2oc(C(=O)NCc3ccncc3)c(C)c2c1	0	-1	-4	3	1
NC(=O)CC(NC(=O)Cc1cccc2ccccc12)c1ccc(N2CCCCCCC2)c([N+](=O)[O-])c1 (stereo not given)	7	0	5	4	0
O=S(=O)(c1cccc(NC(=S)N2CCN(c3ccc(F)cc3)CC2)c1)C(F)F	-35*	6	-14	5	0
COC(=O)N/N=C\c1c(C)nn(-c2ccccc2)c1Cl	-7	2	0	-3	0
CCN(CC)C(=O)/C(=C/c1cn(S(=O)(=O)N(C)C)c2ccccc12)NC(=O)c1ccc(OC)cc1	5	3	-5	0	-1
CC(OC(=O)c1ncc(Cl)c(Cl)c1Cl)C(=O)NC1CCCCC1C (stereo not given)	-32*	2	0	-1	0
COc1ccc(S(=O)(=O)N(CC(=O)Nc2ccc(Br)cc2)Cc2ccccc2)cc1	-6	9	-2	-2	2
Cc1ccc(-n2ncc3c(N4CCC(C(N)=O)CC4)ncnc32)c(C)c1	-13	0	-6	15	0
CN1CCCN(C(=O)CSc2ccccc2)CC1	30	-2	-5	31*	0
Cc1cc(N2CCOCC2)nc(NCc2ccccc2)n1	-63*	45*	-6	-1	0
Cc1cccc(NC(=O)c2ccc3c(=O)n4c(nc3c2)CCCCC4)n1	-37*	3	-8	-3	0
CSc1ccc(S(=O)(=O)NCC(=O)OCC(=O)N2CCC(C)CC2)cc1[N+](=O)[O-]	-31*	1	-3	0	0
C=C(C)Cn1c(=O)c2c(nc3n2CCN3c2cc(C)cc(C)c2)n(C)c1=O	2	0	-1	8	0
COC(=O)C(C)(C)ONC(=O)Nc1ccccc1Cl	-8	0	6	11	0
COc1ccc(-n2nc(C(=O)Nc3cccc(Cl)c3)c3c4ccccc4n(C)c3c2=O)cc1Cl	-32*	2	2	-1	0
COc1ccc(CCN2C(=S)N(C)C(=O)C2CC(=O)Nc2ccc(OC)cc2)cc1 (stereo not given)	-11	7	-4	3	1
CC(=O)N1CCOCCOCCN(C(C)=O)CCOCC1	-21	-2	0	5	1
COc1ccc(N=Cc2oc3ccc4ccccc4c3c2O)cc1	-4	78*	0	-2	24
COc1ccc(OCC(=O)NC2CCCc3ccccc32)cc1 (stereo not given)	-4	2	-4	-2	0
O=c1c(/C=C(\O)c2ccccc2)nc2ccccc2n1-c1ccccc1	3	169*	4	-3	47*
CCOC(=O)c1sc(=S)n(C)c1C	2	2	2	0	0
CC[C@H](C)/C=C(C)/C=C/C(=O)Cc1cc(O)c(C)c(O)c1C=O	-16	14	-7	-6	3
SMILES	D1 antag	D1 ag	D1 PAM	TRHR PAM	TRHR agonist
COc1cccc(CNC(=O)CC(c2ccc(C)cc2)N2Cc3ccccc3C2=O)c1 (stereo not given)	-32*	-1	-2	-2	-1
Cc1nc(Cl)c2c(n1)NC1=C(O2)C(=O)CCC1	-11	38*	-8	3	13
Cc1ccc(-c2nc(Nc3cccc(O)c3)c3ccccc3n2)cc1	-30*	7	-14	7	3
C=CCOC(=O)C1=C(C)NC(SCC(=O)Nc2nccs2)=C(C#N)C1c1cccs1 (stereo not given)	-75*	2	-22	11	-1
O=C(Nc1ccccc1C(F)(F)F)NC1CCCCC1	-7	4	-2	3	0
O=C1/C(=C\c2cc([N+](=O)[O-])ccc2O)SC(=S)N1Cc1ccc(Cl)cc1	-5	197*	-6	8	120*
Cc1c(CC(=O)NCC(=O)N[C@H](Cc2ccccc2)C(=O)O)c(=O)oc2cc(O)ccc12	7	1	-6	-1	0
Cc1ccccc1NC(=O)Cn1nc(-c2ccc(F)cc2)c2cnc3ccccc3c21	-37*	3	-6	-1	0
COc1cccc(C(=O)NCC(=O)OCC(=O)C(C)(C)C)c1	2	3	-2	8	0
CCOC(=O)N1CCN(C(=O)CSCc2nc(-c3ccccc3C)oc2C)CC1	-34*	9	-5	8	-1
O=C(CCn1c(=O)sc2ccccc21)NCc1ccco1	-2	79*	-5	-8	0
COc1ccccc1NC(=O)CCn1c(=S)oc2ccccc21	4	2	-8	19	-1
Cn1nc(C(=O)Nc2ccccc2N2CCCC2)c2ccccc2c1=O	-2	3	-4	-4	1
CCOc1cccc(C(=O)N2CCC(c3nc4ccccc4s3)CC2)c1	-36*	0	-2	5	0
O=C(NC1CCN(CCc2c[nH]c3ccccc23)CC1)c1ccccc1	-83*	67*	-18	1	0
Cc1ccc(-c2nc(N3CCN(S(=O)(=O)c4ccc(F)cc4)CC3)c3ccc(Cl)cc3n2)cc1	-41*	3	1	1	-1
CCN1C(=O)/C(=C/N2CCc3ccccc32)SC1=S	-19	2	0	1	1
COc1ccc(CCNc2ccc(N3C(=O)CC(C)C3=O)cc2[N+](=O)[O-])cc1OC (stereo not given)	-34*	17	-7	-4	0
O=C(NC1CCCC1)C(=O)N(Cc1cccnc1)C(C(=O)NCC1CCCO1)c1ccco1 (stereo not given)	7	4	1	5	0
COc1ccc(Cn2c(O)c(C=Nc3ccc(OC)cc3)c3ccccc3c2=O)cc1	5	2	2	-4	1
COc1cccc(-c2nc3c(C#N)c[nH]n3c2NC2CCCCC2)c1OC	0	1	1	14	0
O=C1C(Cl)=C(Nc2ccc(F)cc2)C(=O)N1CCc1ccccc1	-35*	2	-3	4	1
